Experimental data taken from PubChem BioAssay (EPA / NIEHS).
Values joined by “and” are separate entries in the source; they are usually repeats but may differ in a detail not shown here. Equal values may be shown once. Inconclusive results are not listed. Some compounds were tested as several samples or in several runs, with calls that do not always agree. Active and inactive are the calls of the source. Rule for the calls, unless noted: active = hit-call score of the fitted dose curve at least 0.9, where 1 is the maximum; inconclusive = response in the unintended direction; inactive = score below 0.9.

How the values were obtained:
[1] = biological target: human Norepinephrine Transporter (NET), SLC6A2 (gene 6530) (UniProt P23975); assay: NVS_TR_hNET: NovaScreen (NVS) Transporter Assay for human Norepinephrine Transporter (NET) (AID 2283377);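 note: cell-free membrane protein extracted from CHO cells expressing human NET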;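 for AC50: displacement of radioligand from human NET seen as loss of scintillation signal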
Method in brief: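 Single-concentration duplicate screen at 25 uM, then concentration-response for actives; displacement of specific radioligand from human NET in CHO membrane extracts, filter-based scintillation detection at 1 h relative to DMSO.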

[2] = biological target: Retinoic acid receptor RXR-alpha (Homo sapiens) (UniProt P19793); assay: OT_NURR1_NURR1RXRa_0480: Odyssey Thera (OT) 8-hour HEK293T Protein Complementation Assay for Nurr1/retinoid X receptor (RXR) (AID 2283385)
Method in brief: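 Interaction of bait and prey reconstitutes a functional reporter, whose fluorescence was measured in HEK293T cells dosed with compound for 8 hours. Signal gain relative to DMSO defined the single endpoint.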

[3] = biological target: Retinoic acid receptor RXR-alpha (Homo sapiens) (UniProt P19793); assay: OT_NURR1_NURR1RXRa_1440: Odyssey Thera (OT) 24-hour HEK293T Protein Complementation Assay for Nurr1/retinoid X receptor (RXR) (AID 2283386)
Method in brief: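 Steps: fragment-tagged Nurr1 and RXRα expressed in HEK293T; compounds added; after 24 h, complemented reporter quantified by fluorescence intensity; signal increase over DMSO fitted as the single endpoint.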

[4] = biological target: Peroxisome proliferator-activated receptor gamma (Homo sapiens) (UniProt P37231); assay: OT_PPARg_PPARgSRC1_0480: Odyssey Thera (OT) 8-hour Protein-Complementation Assay for Peroxisome Proliferator-activated Receptor Gamma / SRC-1 Co-activator (AID 2283387);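 note: nuclear to cytoplasmic split Venus YFP fluorescence ratio reporting PPARg SRC-1 interaction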
Method in brief: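 Read-out: 488 nm N/C fluorescence ratio from complemented Venus YFP fragments, ≥350 cells per image, gain-of-signal fitted against DMSO baseline. Fusions of PPARg/SRC-1 with IFP1/IFP2 expressed transiently in HEK293T; compounds applied 8 h.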

[5] = biological target: mouse Estrogen Receptor alpha (Era), Esr1 (gene 13982) (UniProt P19785); assay: NVS_NR_mERa: NovaScreen (NVS) Nuclear Receptor Binding Assay for mouse Estrogen Receptor alpha (Era) (AID 2283378);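 note: hit means loss of bound radioligand signal relative to DMSO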
Method in brief: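 Filter scintillation counts of bound radioligand, measured 18 h post-dose, gave the readout; decreased signal relative to DMSO controls indicated displacement from mouse Era. Primary screen ran in duplicate at 25 uM; active chemicals were retested across concentrations.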

[6] = biological target: Agonist Androgen Response Element (ARE), AR (gene 367) (UniProt P10275); assay: OT_AR_ARELUC_AG_1440: Odyssey Thera (OT) 24-hour CHO-K1 Luciferase Assay for Agonist Androgen Response Element (ARE) (AID 2283379)
Method in brief: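 Readout: luciferase bioluminescence from CHO-K1 ARE-luc cells, measured 24 h post-dosing; agonism = increased mean luminescence vs DMSO controls, fitted in positive direction.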

[7] = biological target: Bile acid receptor (Homo sapiens) (UniProt Q96RI1); assay: OT_FXR_FXRSRC1_0480: Odyssey Thera (OT) 8-hour HEK293T Protein-Complementation Assay for Farnesoid X receptor/SRC-1 Co-activator (AID 2283383)
Method in brief: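 PCA, HEK293T, 8 h compound exposure; FXR–SRC-1 binding reconstitutes split reporter; fluorescence intensity; positive-direction fit vs DMSO.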

[8] = biological target: Bile acid receptor (Homo sapiens) (UniProt Q96RI1); assay: OT_FXR_FXRSRC1_1440: Odyssey Thera (OT) 24-hour HEK293T Protein-Complementation Assay for Farnesoid X receptor/SRC-1 Co-activator (AID 2283384)
Method in brief: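 Measures ligand-driven FXR–SRC-1 co-activator recruitment in HEK293T via fragment complementation, fluorescence intensity at 24 h. DMSO served as negative control and baseline for gain-of-signal fitting.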

[9] = biological target: Estrogen receptor (Homo sapiens) (UniProt P03372); assay: OT_ERa_GFPERaERE_0480: Odyssey Thera (OT) 8-hour HeLa Transcription Induction Assay for Estrogen Receptor (AID 2283381; active = hit-call score of the fitted dose curve at least 0.9, where 1 is the maximum; inactive = score below 0.9)
Method in brief: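 Human cervical HeLa cells were treated for 8 hours, after which ERE-driven GFP induction was measured by fluorescence microscopy; increases over DMSO baseline defined activity.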

[10] = biological target: Estrogen receptor (Homo sapiens) (UniProt P03372); assay: OT_ERa_GFPERaERE_0120: Odyssey Thera (OT) 2-hour HeLa Transcription Induction Assay for Estrogen Receptor (AID 2283382)
Method in brief: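 Cells (human cervical HeLa) receive compound, incubate 2 hours, then are imaged for fluorescent reporter induction. Images are quantified by high content analysis, and activity is fitted as gain of signal against DMSO.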

Measured: AC50

Estrogen receptor (Homo sapiens), sequence (P03372 whole entry, looked up): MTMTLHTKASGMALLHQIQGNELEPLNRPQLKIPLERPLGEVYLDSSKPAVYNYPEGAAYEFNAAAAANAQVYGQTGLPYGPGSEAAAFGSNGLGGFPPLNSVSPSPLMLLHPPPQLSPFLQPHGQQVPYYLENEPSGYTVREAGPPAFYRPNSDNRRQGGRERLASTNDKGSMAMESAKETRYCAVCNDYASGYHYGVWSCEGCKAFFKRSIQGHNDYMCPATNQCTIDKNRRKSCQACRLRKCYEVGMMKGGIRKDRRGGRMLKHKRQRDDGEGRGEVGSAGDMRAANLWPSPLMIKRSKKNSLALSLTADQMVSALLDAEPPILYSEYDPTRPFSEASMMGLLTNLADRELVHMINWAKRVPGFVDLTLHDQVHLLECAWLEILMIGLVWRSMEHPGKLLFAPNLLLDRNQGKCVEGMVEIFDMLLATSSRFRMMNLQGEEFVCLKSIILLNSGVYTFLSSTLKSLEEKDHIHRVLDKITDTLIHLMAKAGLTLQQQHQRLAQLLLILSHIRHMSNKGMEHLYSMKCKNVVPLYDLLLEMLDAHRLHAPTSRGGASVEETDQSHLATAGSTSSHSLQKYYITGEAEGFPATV
Peroxisome proliferator-activated receptor gamma (Homo sapiens), sequence (P37231 whole entry, looked up, the tested form may be a part): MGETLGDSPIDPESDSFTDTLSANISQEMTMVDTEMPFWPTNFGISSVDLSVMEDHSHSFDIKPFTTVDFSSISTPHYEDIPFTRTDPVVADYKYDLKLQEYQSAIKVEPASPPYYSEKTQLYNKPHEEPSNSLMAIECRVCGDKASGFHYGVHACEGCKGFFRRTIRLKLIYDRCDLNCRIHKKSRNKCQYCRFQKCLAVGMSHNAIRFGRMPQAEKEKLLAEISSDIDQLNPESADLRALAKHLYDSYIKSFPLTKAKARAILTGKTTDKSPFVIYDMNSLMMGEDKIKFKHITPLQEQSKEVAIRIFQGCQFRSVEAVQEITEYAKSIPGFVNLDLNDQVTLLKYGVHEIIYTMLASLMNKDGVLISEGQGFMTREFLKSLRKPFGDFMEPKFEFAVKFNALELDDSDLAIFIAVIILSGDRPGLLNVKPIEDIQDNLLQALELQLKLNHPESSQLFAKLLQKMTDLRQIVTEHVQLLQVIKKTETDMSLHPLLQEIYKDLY
Agonist Androgen Response Element (ARE), AR (gene 367), sequence (P10275 whole entry, looked up): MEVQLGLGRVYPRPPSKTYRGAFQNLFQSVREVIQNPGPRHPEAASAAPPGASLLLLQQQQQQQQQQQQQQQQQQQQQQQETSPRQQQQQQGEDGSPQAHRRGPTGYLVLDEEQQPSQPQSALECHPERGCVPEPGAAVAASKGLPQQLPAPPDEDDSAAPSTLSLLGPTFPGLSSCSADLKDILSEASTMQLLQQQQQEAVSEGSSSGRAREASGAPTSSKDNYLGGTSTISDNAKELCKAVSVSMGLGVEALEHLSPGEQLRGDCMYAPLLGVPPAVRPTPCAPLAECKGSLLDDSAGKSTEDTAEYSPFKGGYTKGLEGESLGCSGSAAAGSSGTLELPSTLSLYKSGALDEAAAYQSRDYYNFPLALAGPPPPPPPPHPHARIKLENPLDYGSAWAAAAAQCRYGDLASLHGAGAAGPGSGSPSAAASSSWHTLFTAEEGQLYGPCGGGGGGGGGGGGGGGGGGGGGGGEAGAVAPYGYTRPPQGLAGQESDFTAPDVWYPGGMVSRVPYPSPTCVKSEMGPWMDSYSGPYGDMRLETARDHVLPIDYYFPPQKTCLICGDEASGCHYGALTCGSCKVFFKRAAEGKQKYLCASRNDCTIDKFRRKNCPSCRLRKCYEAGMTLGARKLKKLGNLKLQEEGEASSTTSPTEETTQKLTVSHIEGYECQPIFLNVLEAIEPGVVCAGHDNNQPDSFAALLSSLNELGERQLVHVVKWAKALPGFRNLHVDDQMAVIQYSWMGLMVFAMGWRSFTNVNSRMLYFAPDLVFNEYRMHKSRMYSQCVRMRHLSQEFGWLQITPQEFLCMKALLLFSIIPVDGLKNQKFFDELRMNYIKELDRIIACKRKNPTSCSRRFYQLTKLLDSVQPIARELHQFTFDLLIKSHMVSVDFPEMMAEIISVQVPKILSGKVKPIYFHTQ
mouse Estrogen Receptor alpha (Era), Esr1 (gene 13982), sequence (P19785 whole entry, looked up): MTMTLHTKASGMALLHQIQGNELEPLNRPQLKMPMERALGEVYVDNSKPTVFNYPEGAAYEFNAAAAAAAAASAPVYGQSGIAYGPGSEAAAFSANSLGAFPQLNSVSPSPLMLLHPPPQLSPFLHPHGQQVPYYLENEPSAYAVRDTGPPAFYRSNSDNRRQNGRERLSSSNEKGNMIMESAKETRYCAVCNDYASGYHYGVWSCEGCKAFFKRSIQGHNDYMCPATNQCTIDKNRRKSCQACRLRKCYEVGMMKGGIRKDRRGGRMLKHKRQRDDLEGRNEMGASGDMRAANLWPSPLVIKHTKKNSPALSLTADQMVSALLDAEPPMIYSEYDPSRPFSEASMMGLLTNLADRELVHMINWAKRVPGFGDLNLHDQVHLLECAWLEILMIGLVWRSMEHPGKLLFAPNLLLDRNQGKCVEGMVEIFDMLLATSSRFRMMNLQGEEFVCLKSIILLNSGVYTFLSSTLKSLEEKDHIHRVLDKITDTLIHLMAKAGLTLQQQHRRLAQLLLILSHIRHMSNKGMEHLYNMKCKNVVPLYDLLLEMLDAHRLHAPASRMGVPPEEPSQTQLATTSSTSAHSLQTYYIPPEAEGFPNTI
Retinoic acid receptor RXR-alpha (Homo sapiens), sequence (P19793 whole entry, looked up, the tested form may be a part): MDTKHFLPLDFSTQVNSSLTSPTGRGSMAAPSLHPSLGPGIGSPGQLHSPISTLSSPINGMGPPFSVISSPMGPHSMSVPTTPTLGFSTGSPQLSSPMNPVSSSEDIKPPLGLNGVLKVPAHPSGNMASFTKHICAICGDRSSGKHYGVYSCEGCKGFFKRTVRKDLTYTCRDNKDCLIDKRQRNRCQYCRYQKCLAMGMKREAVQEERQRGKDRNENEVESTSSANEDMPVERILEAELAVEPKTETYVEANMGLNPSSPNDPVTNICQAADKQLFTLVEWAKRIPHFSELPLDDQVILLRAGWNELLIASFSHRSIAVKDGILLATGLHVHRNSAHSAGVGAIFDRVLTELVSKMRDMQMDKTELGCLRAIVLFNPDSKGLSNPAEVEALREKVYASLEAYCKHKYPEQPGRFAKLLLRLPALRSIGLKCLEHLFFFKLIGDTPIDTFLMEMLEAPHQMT
Bile acid receptor (Homo sapiens), sequence (Q96RI1 whole entry, looked up, the tested form may be a part): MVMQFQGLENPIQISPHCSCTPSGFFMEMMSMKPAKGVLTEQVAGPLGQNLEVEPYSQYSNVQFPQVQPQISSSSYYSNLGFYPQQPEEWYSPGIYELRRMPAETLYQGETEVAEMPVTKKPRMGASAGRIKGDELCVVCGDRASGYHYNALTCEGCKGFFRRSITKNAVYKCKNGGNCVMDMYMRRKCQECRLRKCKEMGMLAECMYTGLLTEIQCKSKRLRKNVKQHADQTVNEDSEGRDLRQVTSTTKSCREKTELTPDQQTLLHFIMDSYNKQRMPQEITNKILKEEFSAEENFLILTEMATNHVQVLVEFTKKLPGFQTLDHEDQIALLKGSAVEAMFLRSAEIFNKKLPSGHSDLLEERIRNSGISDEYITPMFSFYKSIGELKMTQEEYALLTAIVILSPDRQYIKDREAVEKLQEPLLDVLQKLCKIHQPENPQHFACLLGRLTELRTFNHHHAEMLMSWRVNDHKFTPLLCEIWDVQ
human Norepinephrine Transporter (NET), SLC6A2 (gene 6530), sequence (P23975 whole entry, looked up): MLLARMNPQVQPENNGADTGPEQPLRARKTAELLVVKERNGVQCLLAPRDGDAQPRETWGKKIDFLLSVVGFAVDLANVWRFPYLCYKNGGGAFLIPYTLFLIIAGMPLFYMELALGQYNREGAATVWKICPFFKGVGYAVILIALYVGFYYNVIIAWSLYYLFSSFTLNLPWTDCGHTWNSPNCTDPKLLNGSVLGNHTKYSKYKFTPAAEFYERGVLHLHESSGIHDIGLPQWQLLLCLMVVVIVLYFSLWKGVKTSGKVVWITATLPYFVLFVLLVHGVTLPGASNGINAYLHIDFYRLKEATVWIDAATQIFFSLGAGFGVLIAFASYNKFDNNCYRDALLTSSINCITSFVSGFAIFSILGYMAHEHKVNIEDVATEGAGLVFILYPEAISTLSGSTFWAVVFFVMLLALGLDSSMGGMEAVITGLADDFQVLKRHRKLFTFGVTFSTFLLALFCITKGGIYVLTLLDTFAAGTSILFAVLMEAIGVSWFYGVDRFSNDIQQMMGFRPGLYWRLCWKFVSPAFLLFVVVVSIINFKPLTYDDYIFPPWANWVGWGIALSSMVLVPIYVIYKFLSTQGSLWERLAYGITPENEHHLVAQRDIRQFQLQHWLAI

S=C(S)NCCNC(=S)S.[Mn+2].[S-]C([S-])=NCCN=C([S-])[S-].[Zn+2]
inactive: [1] | [2] | [3] | [4]
active: [1] 0.269 µM | [3] 40.2 µM [middle of 4 runs]

C[C@]12CC[C@@H]3c4ccc(O)cc4C[C@@H](CCCCCCCCCS(=O)CCCC(F)(F)C(F)(F)F)[C@H]3[C@@H]1CC[C@@H]2O (some centres undefined)
active: [5] 3.4 µM and 2.01 µM | [6] 0.548 µM
inactive: [5] | [6] | [7] | [8] | [2] | [3] | [4]

CCCCOC(=O)[C@@H](C)Oc1ccc(Oc2ccc(C(F)(F)F)cn2)cc1
active: [10] 46.5 µM | [7] 58.9 µM
inactive: [9] | [8] | [2] | [3] | [4]

O=C(Nc1ccc([N+](=O)[O-])cc1Cl)c1cc(Cl)ccc1O
active: [7] 5.91 µM | [8] 1.21 µM | [2] 1.19 µM | [3] 1.45 µM
inactive: [9] | [10] | [2] | [3] | [4]

COC(=O)c1ccccc1C(=O)O
inactive: [9] | [10] | [2] | [3] | [4]

C#CCOC(=O)[C@@H](C)Oc1ccc(Oc2ncc(Cl)cc2F)cc1
not listed: [1] | [5] | [6]
inactive: all other assays above

CCCCOC(=O)C(C)Oc1ccc(Oc2ccc(C(F)(F)F)cn2)cc1 (centres undefined)
inactive: [9] | [10] | [7] | [8] | [2] | [3] | [4]
active: [2] 65.1 µM

S=C([S-])NCCNC(=S)[S-].[Mn+2]
inactive: [2] | [3] | [4]
active: [3] 69.5 µM

CCN(CC)C(=O)c1cccc(C)c1
inactive: [9] | [10] | [7] | [2] | [3] | [4]

CCOC(=O)C(C)Oc1ccc(Oc2nc3ccc(Cl)cc3o2)cc1 (centres undefined)
active: [7] 35.9 µM | [2] 78.9 µM
inactive: [8] | [2] | [3] | [4]

CCOC(=O)C(C)Oc1ccc(Oc2cnc3cc(Cl)ccc3n2)cc1 (centres undefined)
active: [7] 43 µM
not listed: [1] | [5] | [6]
inactive: all other assays above

C=CCOC(Cn1ccnc1)c1ccc(Cl)cc1Cl (centres undefined)
active: [2] 58.3 µM and 85.7 µM | [3] 78.5 µM and 79 µM
inactive: [4]

CCCCCOC(=O)COc1cc(N2C(=O)C3=C(CCCC3)C2=O)c(F)cc1Cl
inactive: [9] | [10] | [2] | [3] | [4]

CCN(Cc1c(F)cccc1Cl)c1c([N+](=O)[O-])cc(C(F)(F)F)cc1[N+](=O)[O-]
active: [9] 3.54 µM | [10] 6.39 µM
inactive: [7] | [2] | [3] | [4]

COC(=O)CSc1cc(N=c2sc(=O)n3n2CCCC3)c(F)cc1Cl
inactive: [6] | [7] | [2] | [3] | [4]

CCCN(CCC)c1c([N+](=O)[O-])cc(C(F)(F)F)c(N)c1[N+](=O)[O-]
inactive: [4]
active: [9] 1.3 µM | [10] 0.895 µM | [7] 56.9 µM | [8] 50 µM | [2] 32.7 µM and 55.6 µM | [3] 35.9 µM and 34.9 µM

COC(=O)c1ccc(I)cc1S(=O)(=O)NC(=O)Nc1nc(C)nc(OC)n1
inactive: [3] | [4]

CCCCCCC(C)OC(=O)COc1nc(F)c(Cl)c(N)c1Cl (centres undefined)
inactive: [2] | [3]
active: [2] 79.2 µM

CCCCC(CC)CN1C(=O)C2C3C=CC(C3)C2C1=O (centres undefined)
inactive: [9] | [10] | [2] | [3] | [4]

CCCCC(CC)COC(=O)c1ccccc1C(=O)O (centres undefined)
inactive: [2] | [3]

CC(C)(C)[C@@H](O)[C@@H](Cc1ccc(Cl)cc1)n1cncn1
inactive: [7] | [8] | [2] | [4]

CCOC(=O)NCCOc1ccc(Oc2ccccc2)cc1
inactive: [9] | [10] | [2] | [3] | [4]
active: [7] 11.7 µM | [8] 12.1 µM | [2] 2.34 µM | [3] 50 µM

CN(C)C(=O)Nc1ccc(Cl)c(Cl)c1
inactive: [9] | [10] | [2] | [3] | [4]

COc1c(Cl)ccc(Cl)c1C(=O)O
inactive: [9] | [10] | [3] | [4]

COCCO
inactive: [9] | [10] | [2] | [3] | [4]

CCNc1nc(N)nc(Cl)n1
inactive: [2] | [3]

CCC(C)OC(=O)N1CCCCC1CCO (centres undefined)
inactive: [7] | [8] | [2] | [3] | [4]

OB(O)O
inactive: [9] | [10] | [7] | [3] | [4]

CCCOC(=O)NCCCN(C)C
inactive: [2] | [3] | [4]
